Experimental data: PubChem BioAssay
Calls of active or inactive are those of the source.

How the values were obtained:
[1] = tested on: Plasmodium falciparum Sir2 (PF13_0152, Sir2A); assay: pfSir2 binders on small-molecule microarrays, primary screen, biochemical, small-molecule microarray, 635 nm fluorescence (AID 1098); conditions: small-molecule microarray binding, fluorescence 635 nm; higher = more signal;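 note: score merges spot fluorescence intensity with its signal-to-noise ratio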
[2] = small-molecule microarray binders of probe aDKK1, primary screen, biochemical, biotinylated probe, 635/667 nm fluorescence (AID 1099); conditions: higher = more signal;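 note: score merges 667nm spot fluorescence with signal to noise across triplicate slides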
[3] = small-molecule microarray binders of probe aCHRDL2, primary screen, biochemical, biotinylated probe, 635/667 nm fluorescence (AID 1100); conditions: higher = more signal
[4] = splicing luciferase reporter signal modulators, primary screen, spliceosome inhibition project, cell-based, HEK293, splice +/- reporter (AID 1101); conditions: luminescence, 24 h, higher = more signal, called active from +8 up or from −8 down;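 note: HEK293 cells carrying a splicing-competent luciferase reporter gene; test concentration not given here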
[5] = molecular target: Fibroblast growth factor 10 (Homo sapiens) (UniProt O15520); assay: FGF10 binders on small-molecule microarrays, primary screen, biochemical, small-molecule microarray, 635 nm fluorescence (AID 1102); conditions: FGF10 binding, fluorescence 635 nm, higher = more signal
Chain of Fibroblast growth factor 10 (Homo sapiens) (O15520 whole entry, looked up): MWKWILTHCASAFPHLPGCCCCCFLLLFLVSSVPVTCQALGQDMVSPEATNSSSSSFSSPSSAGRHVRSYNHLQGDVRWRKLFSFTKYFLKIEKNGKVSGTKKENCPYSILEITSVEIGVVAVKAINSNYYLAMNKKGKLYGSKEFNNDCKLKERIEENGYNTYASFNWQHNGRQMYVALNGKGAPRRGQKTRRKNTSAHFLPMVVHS

[6] = tested on: glycogen synthase kinase-3 (GSK3A per assay name; protocol says GSK3B); assay: GSK3 binders on small-molecule microarrays, primary screen, biochemical, small-molecule microarray, 635 nm fluorescence, GSK3A (AID 1103); conditions: small-molecule microarray binding, fluorescence 635 nm; higher = more signal; note: the record names both GSK3A and GSK3B
[7] = molecular target: Epidermal growth factor receptor (Homo sapiens) (UniProt P00533); assay: EGFR binders on small-molecule microarrays, primary screen, biochemical, small-molecule microarray, 635 nm fluorescence (AID 1104); conditions: EGFR binding, higher = more signal;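 note: score merges 667 nm emission intensity with spot signal to noise over triplicate slides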
Chain of Epidermal growth factor receptor (Homo sapiens) (P00533 whole entry, looked up): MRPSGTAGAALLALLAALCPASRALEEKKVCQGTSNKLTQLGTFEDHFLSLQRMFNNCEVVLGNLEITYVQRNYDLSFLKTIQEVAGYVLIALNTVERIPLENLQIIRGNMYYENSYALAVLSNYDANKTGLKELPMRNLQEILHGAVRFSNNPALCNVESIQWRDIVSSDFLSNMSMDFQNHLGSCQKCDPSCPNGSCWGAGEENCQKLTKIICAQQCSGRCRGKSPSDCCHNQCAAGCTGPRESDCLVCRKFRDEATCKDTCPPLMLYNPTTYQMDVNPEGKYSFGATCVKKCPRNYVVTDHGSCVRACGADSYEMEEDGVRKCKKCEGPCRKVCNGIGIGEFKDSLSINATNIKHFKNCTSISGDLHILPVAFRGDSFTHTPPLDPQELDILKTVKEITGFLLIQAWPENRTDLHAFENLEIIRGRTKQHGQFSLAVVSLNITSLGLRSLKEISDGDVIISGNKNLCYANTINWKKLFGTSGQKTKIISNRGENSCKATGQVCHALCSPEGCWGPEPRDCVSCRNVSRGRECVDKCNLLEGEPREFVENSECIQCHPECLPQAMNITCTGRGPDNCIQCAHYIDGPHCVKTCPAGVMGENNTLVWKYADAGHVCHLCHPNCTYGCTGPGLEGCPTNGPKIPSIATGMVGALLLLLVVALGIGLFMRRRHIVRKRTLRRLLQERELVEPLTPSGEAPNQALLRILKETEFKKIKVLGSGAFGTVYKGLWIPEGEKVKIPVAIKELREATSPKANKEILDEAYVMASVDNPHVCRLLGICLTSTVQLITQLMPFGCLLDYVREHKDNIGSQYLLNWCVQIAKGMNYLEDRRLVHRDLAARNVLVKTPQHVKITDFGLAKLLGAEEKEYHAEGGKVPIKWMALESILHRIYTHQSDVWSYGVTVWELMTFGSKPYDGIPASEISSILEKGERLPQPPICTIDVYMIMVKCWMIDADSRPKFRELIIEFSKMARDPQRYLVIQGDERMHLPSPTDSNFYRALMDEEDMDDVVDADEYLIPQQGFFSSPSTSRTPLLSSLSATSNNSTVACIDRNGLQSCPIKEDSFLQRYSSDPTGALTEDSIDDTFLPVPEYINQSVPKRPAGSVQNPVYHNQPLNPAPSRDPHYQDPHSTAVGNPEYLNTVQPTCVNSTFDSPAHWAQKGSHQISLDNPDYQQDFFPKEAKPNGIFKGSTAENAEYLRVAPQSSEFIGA

[8] = molecular target: Follistatin-related protein 3 (Homo sapiens) (UniProt O95633); assay: FSTL3 binders on small-molecule microarrays, primary screen, biochemical, small-molecule microarray, 635 nm fluorescence (AID 1105); conditions: FSTL3 binding, higher = more signal;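 note: score merges emission near 667 nm and signal to noise per printed spot across three slides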
Chain of Follistatin-related protein 3 (Homo sapiens) (O95633 whole entry, looked up): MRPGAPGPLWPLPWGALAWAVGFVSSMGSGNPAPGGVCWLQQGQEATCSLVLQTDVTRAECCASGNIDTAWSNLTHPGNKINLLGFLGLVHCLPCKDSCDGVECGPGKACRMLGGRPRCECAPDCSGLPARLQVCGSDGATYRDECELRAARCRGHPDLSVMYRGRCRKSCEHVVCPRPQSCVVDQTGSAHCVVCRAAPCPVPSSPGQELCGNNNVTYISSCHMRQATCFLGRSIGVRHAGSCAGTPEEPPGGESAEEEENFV

[9] = molecular target: Dickkopf-related protein 1 (Homo sapiens) (UniProt O94907); assay: DKK1 binders on small-molecule microarrays, primary screen, biochemical, small-molecule microarray, 635 nm fluorescence scan (AID 1106); conditions: DKK1 binding, higher = more signal;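 note: score merges emission near 667 nm with signal to noise over three replicate slides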
Chain of Dickkopf-related protein 1 (Homo sapiens) (O94907 whole entry, looked up): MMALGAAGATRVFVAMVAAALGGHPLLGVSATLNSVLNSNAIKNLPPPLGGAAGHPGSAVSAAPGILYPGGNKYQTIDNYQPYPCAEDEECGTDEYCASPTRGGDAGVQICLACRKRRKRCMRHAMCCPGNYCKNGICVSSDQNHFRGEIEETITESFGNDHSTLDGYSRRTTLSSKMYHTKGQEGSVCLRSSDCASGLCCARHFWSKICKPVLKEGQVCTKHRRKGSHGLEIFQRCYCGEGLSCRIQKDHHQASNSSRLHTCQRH

[10] = tested on: Inhibin beta A chain (activin A); assay: INHBA (activin A) binders on microarrays, primary screen, biochemical, small-molecule microarray, 635 nm fluorescence scan (AID 1107); conditions: small-molecule microarray binding, higher = more signal;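 note: mouse activin A protein probed at 4.33 µg/mL on printed slides; score merges bound-protein fluorescence near 667 nm with spot signal-to-noise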
[11] = tested on: Human papillomavirus type 1a protein E7 (residues 44-93); assay: HPV1a E7 fragment binders on microarrays, primary screen, biochemical, small-molecule microarray, residues 44-93, 635 nm fluorescence (AID 1108); conditions: small-molecule microarray binding, fluorescence 635 nm; higher = more signal;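 note: E7 fragment applied at 1 µg/mL in TBST for 1 h at 4 C; score combines spot fluorescence with its signal to noise ratio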
[12] = modulators of HCV replicon luciferase signal, primary screen, HCV replication inhibitor project, Huh7 cells, luciferase reporter (AID 1109); conditions: 48 h, higher = more signal;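 note: huh7 hepatoma cells harbouring a luciferase neomycin HCV replicon reporter; luciferase luminescence as measure of HCV replicon replication; test concentration not given here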
[13] = molecular target: Left-right determination factor 2 (Homo sapiens) (UniProt O00292); assay: LEFTY2 binders on small-molecule microarrays, primary screen, biochemical, small-molecule microarray, 635 nm fluorescence scan (AID 1110); conditions: LEFTY2 binding, higher = more signal
Chain of Left-right determination factor 2 (Homo sapiens) (O00292 whole entry, looked up): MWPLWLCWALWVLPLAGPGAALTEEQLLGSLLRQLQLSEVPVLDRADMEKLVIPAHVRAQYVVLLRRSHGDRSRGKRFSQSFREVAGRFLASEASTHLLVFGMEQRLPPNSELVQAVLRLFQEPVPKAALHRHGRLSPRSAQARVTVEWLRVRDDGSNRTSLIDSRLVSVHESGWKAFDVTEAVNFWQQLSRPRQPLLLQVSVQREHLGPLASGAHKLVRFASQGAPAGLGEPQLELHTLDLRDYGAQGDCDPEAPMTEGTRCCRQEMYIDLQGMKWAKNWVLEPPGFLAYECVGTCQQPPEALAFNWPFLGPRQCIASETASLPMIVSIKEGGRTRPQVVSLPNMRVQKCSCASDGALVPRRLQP

[14] = molecular target: Calmodulin-1 (Homo sapiens) (UniProt P0DP23); assay: CALM1 binders on microarrays, EGTA buffer, profiling panel, biochemical, small-molecule microarray, Cy5-labelled CALM1 (AID 1111); conditions: Cy5-CALM1 binding fluorescence, higher = more signal;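 note: labelled calmodulin applied in Tris saline Tween buffer holding calcium plus EGTA and DTT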
[15] = molecular target: Calmodulin-1 (Homo sapiens) (UniProt P0DP23); assay: calcium-bound CALM1 binders on microarrays, profiling panel, artefact control for SMM control-protein annotation, biochemical, small-molecule microarray, Cy5-labelled CALM1, plus calcium (AID 1112); conditions: Cy5-CALM1 binding fluorescence, higher = more signal;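 note: score merges spot fluorescence with signal to noise from triplicate slides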
[16] = small-molecule microarray binders of probe aWnt5a, primary screen, biochemical, biotinylated probe, 635/667 nm fluorescence (AID 1113); conditions: higher = more signal;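 note: score merges 667 nm fluorescence intensity with signal-to-noise per printed feature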
[17] = small-molecule microarray binders of probe aShh, primary screen, biochemical, biotinylated probe, 635/667 nm fluorescence (AID 1114); conditions: higher = more signal;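 note: probe is biotin-labelled aShh protein from a stem cell growth factor screen; measures binding of labelled protein to compounds printed on the slide; score merges feature fluorescence at 667 nm with signal-to-noise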
[18] = small-molecule microarray binders of probe aNog, primary screen, biochemical, biotinylated probe, 635/667 nm fluorescence (AID 1115); conditions: higher = more signal;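 note: probe is biotinylated aNog protein used at 0.15 µg/mL for 1 h at 4 C; z-score combines 667 nm fluorescence of each spot with its signal to noise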
[19] = molecular target: Torsin-1A-interacting protein 1 (Homo sapiens) (UniProt Q5JTV8); assay: LAP1 binders from COS7 cell lysate, primary screen, small-molecule microarray, 635/667 nm fluorescence (AID 1116); conditions: COS7-hLAP1 lysate binding, 635 nm fluorescence, higher = more signal
Chain of Torsin-1A-interacting protein 1 (Homo sapiens) (Q5JTV8 whole entry, looked up): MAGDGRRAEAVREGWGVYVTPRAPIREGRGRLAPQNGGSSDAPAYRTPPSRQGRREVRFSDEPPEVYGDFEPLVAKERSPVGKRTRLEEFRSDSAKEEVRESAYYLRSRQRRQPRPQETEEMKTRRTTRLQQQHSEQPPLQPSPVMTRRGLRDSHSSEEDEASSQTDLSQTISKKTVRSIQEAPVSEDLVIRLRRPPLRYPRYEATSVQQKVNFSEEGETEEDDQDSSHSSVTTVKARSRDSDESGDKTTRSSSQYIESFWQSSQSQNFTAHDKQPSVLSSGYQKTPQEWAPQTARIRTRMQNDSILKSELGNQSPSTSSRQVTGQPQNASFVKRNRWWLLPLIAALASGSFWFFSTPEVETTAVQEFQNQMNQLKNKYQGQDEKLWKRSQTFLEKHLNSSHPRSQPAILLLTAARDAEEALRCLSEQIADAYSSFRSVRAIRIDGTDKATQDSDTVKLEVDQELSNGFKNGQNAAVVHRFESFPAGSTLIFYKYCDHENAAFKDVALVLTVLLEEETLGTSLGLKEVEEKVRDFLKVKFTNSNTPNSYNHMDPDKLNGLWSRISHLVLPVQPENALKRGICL

[20] = molecular target: Alpha-bungarotoxin (Bungarus multicinctus) (UniProt P60615); assay: alpha-bungarotoxin binders on microarray, profiling panel, artefact control for SMM control protein annotation, biochemical, small-molecule microarray, Alexa647 label, 635/667 nm fluorescence (AID 1117); conditions: alpha-BTX-A647 binding fluorescence, higher = more signal
Chain of Alpha-bungarotoxin (Bungarus multicinctus) (P60615 whole entry, looked up): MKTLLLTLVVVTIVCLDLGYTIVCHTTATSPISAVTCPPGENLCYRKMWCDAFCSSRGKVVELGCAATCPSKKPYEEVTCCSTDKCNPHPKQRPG

SMILES | composite z-score [1] | composite z-score [2] | composite z-score [3] | z-score [4] | composite z-score [5] | composite z-score [6] | composite z-score [7] | composite z-score [8] | composite z-score [9] | composite z-score [10] | composite z-score [11] | z-score [12] | composite z-score [13] | composite z-score [14] | composite z-score [15] | composite z-score [16] | composite z-score [17] | composite z-score [18] | composite z-score [19] | composite z-score [20]
O=C1N[C@@H](Cc2ccccc2)C(=O)N2[C@@H]1C[C@@H](C(=O)O)[C@H]2c1cccc(OCCO)c1 | 1.56 | 0.0092 | 0.18 | 0.152 (inactive) | 1.45 | 1.29 | 0.334 | 0.798 | 1.18 | 0.806 | 1.3 | 2.89 | 0.941 | -0.657 | 0.465 | -0.176 | -0.243 | -0.199 | 0.49 | 1.14
CC(CO)N1C(=O)[C@@H]2C3C(=O)OCCC/C=C\[C@H]3OC23C=CCN(C(C)(C)C)C(=O)[C@@H]13 (stereo not given in full) | 0.205 | -0.349 | -0.522 | 0.742 (inactive) | 0.259 | -0.0474 | -0.325 | 0.0856 | 0.113 | 0.0635 | -0.898 | 0.367 | -0.0466 | -0.565 | -0.769 | -0.192 | 0.108 | -0.147 | 0.859 | 0.149
CC(C)NC(=O)[C@@]1(C)c2ccccc2C(=O)N(Cc2cc(C(F)(F)F)cc(C(F)(F)F)c2)[C@H]1c1ccc(CO)cc1 | 1.2 | 0.0251 | 1.17 | 0.207 (inactive) | -0.609 | -0.589 | -0.584 | -1.13 | -0.788 | -0.0259 | 1.02 | -0.319 | -0.826 | 0.226 | 0.764 | -0.101 | -0.0398 | 1.07 | 0.454 | -0.361
O=C1NC(=O)C2C1C=CC(C(O)c1cccs1)N2Nc1ccc(Cl)cc1Cl (stereo not given) | 1 | 0.82 | 1.03 | 0.569 (inactive) | 0.438 | -1.21 | -0.893 | -0.375 | -0.456 | 1.03 | -1.16 | -0.153 | -0.824 | 0.0484 | 0.243 | -0.212 | 0.0278 | -0.774 | 1.89 | -0.779
COC(=O)[C@@]1(Cc2ccccc2)[C@H]2c3cc(C(=O)N4CCCC4)n(Cc4ccc(S(C)(=O)=O)cc4)c3C[C@H]2CN1C(=O)c1ccccc1 | 0.525 | 1.52 | 1.03 | -1.18 (inactive) | 0.387 | 1.18 | 0.679 | 0.94 | 0.222 | 1.3 | 0.97 | -2.02 | 0.711 | 2.61 | 1.35 | -0.0965 | -0.34 | -0.232 | 1.86 | 0.863
C=CCNC(=O)[C@H]1[C@@H]2C(=O)O[C@@H](c3ccccc3)[C@@H](c3ccccc3)N2[C@@H](c2ccccc2OCCO)[C@]12C(=O)Nc1ccc(C#CCCO)cc12 | 0.932 | -0.0856 | 0.784 | -0.411 (inactive) | 1.66 | -1.03 | -0.281 | 0.229 | 1.97 | 0.479 | 1.39 | -2.26 | 0.607 | -0.231 | -0.09 | 0.0357 | -0.206 | 0.0703 | 0.567 | 0.365
[N-]=[N+]=Nc1ccccc1[C@@H]1OC(c2ccc(OCCCO)cc2)=N[C@]1(Cc1ccccc1)C(=O)N1CCOCC1 | 0.839 | 1.05 | 1.11 | -1.15 (inactive) | 1.39 | 1.28 | 0.308 | 1.16 | 0.284 | 0.904 | 1.44 | -1.41 | 0.425 | 1.65 | 0.959 | 0.72 | 0.315 | 0.314 | 1.21 | 1.3
CO[C@H]1O[C@H](CO)[C@@H](OC(=O)Nc2ccccc2)[C@H](OC(=O)Nc2ccccc2)[C@@H]1OC(=O)Nc1ccccc1 | 1.48 | -0.136 | -0.103 | -1.29 (inactive) | 1.44 | 1.3 | 1.12 | 1.11 | 0.439 | 0.0784 | 1.39 | -1.93 | 0.179 | 0.928 | -0.136 | 0.111 | -0.0793 | -0.541 | 0.835 | 0.796
COC(=O)[C@@]1(Cc2ccccc2)[C@H]2c3cc(C(=O)N(C)C)n(Cc4ccsc4Br)c3C[C@H]2CN1C(=O)c1ccccc1 | -0.0533 | 0.894 | 1.17 | -1.3 (inactive) | 1.02 | 0.439 | -0.354 | 1.12 | -0.506 | 0.669 | 1.41 | -3.07 | -0.329 | 1.79 | 0.463 | 0.107 | 0.342 | 1.2 | 0.905 | 0.626
CCCCCN1CC=CC23O[C@@H]4C=CCCOC(=O)C4[C@H]2C(=O)N(CCCCCO)[C@@H]3C1=O (stereo not given in full) | -0.158 | -0.287 | 0.249 | -0.978 (inactive) | -0.8 | -0.299 | -1.16 | -1.15 | -0.503 | 0.516 | -0.168 | -0.605 | -0.368 | -0.339 | -0.578 | -0.096 | -0.243 | -0.178 | 0.884 | -0.99
